Bioassay records: PubChem BioAssay, The Scripps Research Institute Molecular Screening Center
ADAM10 inh: inhibits human ADAM10 | O14672 | recombinant ADAM10, EDANS/DABCYL FRET peptide cleavage, 3 h | AID 720582 | inhibition, % at 7 µM | actives 0.62% (n = 370,000);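 active = inhibition above a per-campaign cutoff equal to the mean of compounds falling between control-based bounds plus 3 SD, cut at about 20% in these data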;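 note: 0% = DMSO wells while the 100% control is not disclosed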
PLCg1 inh: inhibitors of human phospholipase C gamma1; P19174; purified PLC-gamma1, fluorogenic substrate, fluorescence; inhibition, % at 12.2 µM; actives 0.84% (n = 370,000); AID 720700; in the data active = inhibition above about 9.5%
PLCb3 inh: blocks human PLC-beta3 enzyme activity; Purified PLC-beta3, fluorogenic substrate, fluorescence; inhibition, % at 12.2 µM; actives 0.18% (n = 370,000); AID 720704; in the data active = inhibition above about 11%;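 note: 0% = median of compound wells on plate and 100% = full blocker control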
HGIII-sPLA2 inh: Inhibits HGIII-sPLA2 liposome hydrolysis, primary screen | Q9NZ20 | QFRET BODIPY PC-A2 liposome hydrolysis, fluorescence | inhibition, % at 12.2 µM | actives 0.56% (n = 370,000) | AID 743126;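 active = inhibition above mean plus 3 SD of compounds lying within the high and low control bounds, cut at about 19% in these data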;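 note: 0% = median of test compound wells and 100% = no enzyme DMSO wells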
KLK7 zymogen act: activates the human kallikrein-7 zymogen; P49862; purified proKLK7, EDANS-DABCYL substrate fluorescence; 100% is mature enzyme control, 0% vehicle; activation, % at 7 µM; actives 0.9% (n = 370,000); AID 652039;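 active = activation above the mean of all tested compounds plus 3 SD, computed per campaign excluding outliers beyond control limits, cut at about 13% in these data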
Target sequence (P49862 whole entry, looked up): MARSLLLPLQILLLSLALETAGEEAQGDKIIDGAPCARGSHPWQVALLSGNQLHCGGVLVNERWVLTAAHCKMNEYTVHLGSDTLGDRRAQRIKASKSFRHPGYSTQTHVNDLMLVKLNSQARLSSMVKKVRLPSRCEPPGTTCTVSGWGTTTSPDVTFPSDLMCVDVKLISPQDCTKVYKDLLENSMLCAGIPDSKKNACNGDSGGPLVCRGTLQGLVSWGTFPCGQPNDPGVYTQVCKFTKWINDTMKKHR
ADAM17 inh: inhibits human ADAM17; P78536; recombinant ADAM17, EDANS/DABCYL FRET peptide cleavage; inhibition, % at 6.95 µM; actives 0.83% (n = 370,000); AID 720648;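 active = inhibition above the mean of compounds lying between control limits plus 3 SD, set per campaign, cut at about 8.5% in these data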;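 note: 0% = DMSO-only wells as the low control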
proKLK7 act conf: confirmation of human kallikrein-7 zymogen activators; shares compounds with KLK7 zymogen act; purified proKLK7, EDANS-DABCYL substrate fluorescence; scaled: vehicle 0, mature enzyme 100; activation, % at 7 µM; actives 68% (n = 3,200); AID 686949;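 active = activation, as change over the incubation, above the mean of all tested compounds plus 3 SD, cut at about 13% in these data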
EDANS interfere: optically interferes with EDANS-DABCYL signal, flagging KLK7 hits | EDANS-DABCYL substrate fluorescence interference, no enzyme, 4 h; solvent 0%, active enzyme control 100% | actives 80% (n = 3,200) | AID 686952 | shares compounds with KLK7 zymogen act | activation, % at 7 µM;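 active = activation above the all-compound mean plus 3 SD, ignoring values outside control-based bounds, cut at about 4.8% in these data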;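 note: value is the 4 h activation minus the activation read at time zero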
* marks the source's active call; other numbers are inactive results; i = inactive; x = not tested or not shown. Rows were chosen to be rich in hits. Some 3.4% of all compounds tested hit in one or more screens of this group.

SMILES	ADAM10 inh	PLCg1 inh	PLCb3 inh	HGIII-sPLA2 inh	KLK7 zymogen act	ADAM17 inh	proKLK7 act conf	EDANS interfere
COc1ccc2ccccc2c1/C=N/NC(=O)c1nnn(-c2nonc2N)c1C(C)C	11	-14	-24	-19	40*	0	-4	-3
CC(=O)C1=C(C)NC(=S)NC1c1ccccc1 (stereo not drawn)	-2	2	2	6	0	-2	x	x
CC(C)(C)CC(=O)Nc1ccc(-c2cn3cccnc3n2)cc1	i	i	i	8	74*	i	66*	65*
O=C(OC1CCOC1=O)c1cc(-c2cccs2)nc2ccccc12 (stereo not drawn)	i	i	i	-4	275*	i	139*	189*
Cc1ccc(-c2[nH]c(-c3ccc(C(=O)O)cc3)nc2-c2ccccc2)cc1	i	i	i	-32	33*	i	67*	69*
CC[C@]12c3[nH]c4cc(-c5ccco5)ccc4c3CCN1C(=O)[C@@H](CC(=O)NCCCN(C)C)C[C@@H]2C(=O)N1CCN(C(=O)C2CC2)CC1	-279	-130	-170	3	64*	-63	52*	66*
Cc1cc(N2CCN(CC(C)(C)O)C[C@H]2C)ccc1N1CCN(CC(C)(C)O)[C@@H](C)C1	-7	-1	-5	12	0	2	x	x
O=c1c(Cc2ccccc2)c(O)ccn1Cc1ccco1	-1	3	-4	-3	1	-2	x	x
CCc1cc2c(=O)c(Oc3ccccc3)c(C)oc2cc1O	i	i	i	-13	55*	i	65*	78*
CC(C)(C)c1ccc(C(=O)NNC(=O)CCc2ccccc2)cc1	-2	0	-5	-29	-1	-3	x	x
CNc1cncc(-c2cccc(C(=O)NC3CC3)c2)n1	i	i	i	2	54*	i	47*	55*
O=C(c1cccs1)N1C[C@H](O)[C@@H](n2cc(-c3ccc(F)cc3)nn2)C[C@@H]1c1ccccc1	-7	0	1	-3	0	-2	x	x
CCCc1cc(=O)oc2c3c(cc(OCC(=O)NCCN4CCOCC4)c12)OC(C)(C)CC3	i	i	i	-1	32*	i	-11	-20
N=c1c(C(=O)NC2CCCC2)cc2c(=O)n3ccccc3nc2n1C1CCCC1	i	i	i	4	50*	i	-32	-32
CCc1cc(=O)oc2c(CNCc3c(F)cccc3Cl)c(O)ccc12	i	i	i	3	30*	i	41*	57*
COc1ccccc1NC(=O)c1cc2c(s1)-c1ccccc1S(=O)(=O)C2	-55	-8	-25	-46	15*	-26	-19	-31
CCC(C)NC(=O)c1cc2cc3ccc(OC)cc3nc2o1 (stereo not drawn)	i	i	i	0	40*	i	44*	63*
Cn1c2ccccc2c(=O)c2ccc(F)cc21	i	-235	-337	2	13*	-439	50*	44*
Cc1ccc(S(=O)(=O)/N=C(/NC(=S)Nc2ccccc2)c2ccccc2)cc1	9	-3	-1	-10	0	0	x	x
CC(=O)N1CCC(c2c[nH]c3ccccc23)CC1	0	2	0	0	-1	2	x	x
CCCCNc1cccc2c1S(=O)(=O)N[C@@H](Cc1ccccc1)CO2	4	-2	1	-8	0	3	x	x
COc1cccc(CN(C)C(=O)[C@@H](NC(=O)c2ccc(C)cc2)C(C)C)c1	-6	1	-1	-10	0	-2	x	x
O=C(Nc1ccc2c(c1)CCCN2C(=O)c1ccccc1)c1ccccc1	5	6	-3	-10	0	0	x	x
Cc1noc(C)c1NC(=O)N(C)C[C@@H]1OCc2cn(nn2)CCCC(=O)N([C@@H](C)CO)C[C@H]1C	-11	3	1	7	1	-2	x	x
